From PubChem BioAssay
mTORC1 inh – reduces mTORC1 signaling in Tsc2 and p53 null MEF cells; Tsc2-/- p53-/- MEF, phospho-rpS6 immunofluorescence/PI, 24 h; Potency, µM (series often up to 38.3 µM), for inactives: top-dose activity change, negative = inhibition, hits mostly inhibitors; 0.78% of 44,000 active; AID 493208;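 also: potency is read from the fitted curve at half-maximal effect; plate controls were DMSO for no effect and rapamycin for full effect; nearly all actives have a fitted effect of over 50% in size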
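Plate MEFs (Tsc2-/-, p53-/-, empty vector) in DMEM/10% FBS; after 24 h add compound, incubate 24 h at 37 degree Celsius; fix in PFA/TX-100, block, stain phospho-rpS6 and 10 uM PI; scan at 488 nm; report % positive cells.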
p53null 39C tox – p53 null cell cytotoxicity, nonpermissive temperature; H1299 p53-null (neo) cells, 39C, ATPlite viability, 24 h; Potency, µM (highest dose often 46.1 µM), without a hit: top-dose activity, negative = cell killing, hits mostly cytotoxic; 0.97% of 55,000 active;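 also: potency is read from the fitted curve at half-maximal effect; 0% = DMSO only and -100% = full killing by 100 µM tamoxifen; nearly all actives have a fitted effect of over 50% in size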
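Luminescent ATP signal reported cell survival after H1299 lines (neo, p53 null; or p53 A138V) received up to 46 uM compound and 24 hr incubation at 39C.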
p53null 32C kill – selectivity test: cytotoxicity in p53 null cells, permissive temperature; Potency, µM (top dose mostly 46.1 µM), without a hit: at the top dose activity change, negative = cytotoxicity, usual class: cytotoxic; 0.62% of 55,000 active; H1299-neo p53 null cells, ATP luminescence, 24 h, 32C;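 also: potency is read from the fitted curve at half-maximal effect; 0% = DMSO only and -100% = full killing by 100 µM tamoxifen; nearly all actives have a fitted effect of over 55% in size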
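Overnight 37C seeding (600 cells/well) of H1299-neo preceded a 24 hr, 32C exposure to compounds up to 46 uM. ATP levels, read by luminescence after 20 min at RT, indicated surviving cells.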
PMP22 txn – PMP22 gene transcription modulation; S16 Pmp22-F2sN Schwann cells, FLuc/NLuc coincidence luminescence, 24 h; Potency, µM (top dose mostly 57.5 µM), without a hit: at the highest dose activity change, negative = inhibition, usual class: inhibitors; 2% of 43,000 active; AID 1508649; active = clear falling dose curves in both reporters; inconclusive = both reporters move, but less clearly or upward; inactive = either reporter flat; the % is the NLuc reporter signal; also: potency is read from the fitted curve at half-maximal effect; % is scaled to controls: 0 for no effect and ±100 for the full control effect
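Schwann cells carrying the coincidence reporter were exposed to library compounds for 24 h at 37C, then lysed and read for FLuc and, after quenching, NLuc luminescence on a CCD imager.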
OvCa metastasis – ovarian cancer metastasis inhibition, 3D TME model; SKOV3ip1-GFP adhesion/invasion on 3D omental model, fluorescence; Potency, µM (titrated, usually from 45.8 µM), inactives show at the top dose activity change, negative = inhibition, usual class: inhibitors; 0.1% of 46,000 active;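 also: potency is read from the fitted curve at half-maximal effect; plate controls were DMSO wells for no effect and tomatine positive control wells for full effect; nearly all actives have a fitted effect of over 65% in size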
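qHTS, 4-pt dose (0.36-46 umol/L); SKOV3ip1-GFP, 1,200 cells/well, no FBS; primary omental fibroblast/mesothelial co-culture 48 h pre-grown; 2 h RT + 16 h 37 C; PBS wash, 4% PFA; GFP count 488/509 nm.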
S16 F2sN tox – cytotoxicity in S16 Pmp22-F2sN Schwann cells; S16 Pmp22-F2sN Schwann cells viability, CellTiter-Glo, 24 h; Potency, µM (doses to about 57.5 µM), inactives show at the highest dose activity change, negative = cytotoxicity, most hits filed as cytotoxic; AID 1508642; 0.48% of 43,000 active; also: potency is read from the fitted curve at half-maximal effect; % is scaled to controls: 0 for no effect and ±100 for the full control effect; nearly all actives have a fitted effect of over 65% in size
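Viability was measured by CellTiter-Glo luminescence (15 min, room temperature). This followed 24 h at 37 °C of compound exposure (23 nL pin transfer) in S16 Pmp22-F2sN Schwann cells, 500-1,000 per well.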
NLuc sat counter – counter-screen for PMP22 expression modulators: NanoLuc inhibition, saturating substrate; Secreted NLuc enzyme (filtered S16 cell medium), Nano-Glo luminescence; shares compounds with PMP22 txn; Potency, µM (series often up to 57.5 µM), for the others: at the highest dose activity change, negative = inhibition, most hits filed as inhibitors; 4% of 690 active; also: potency is read from the fitted curve at half-maximal effect; % is scaled to controls: 0 for no effect and ±100 for the full control effect
NLuc Km counter – counter-screen for PMP22 expression modulators: NanoLuc inhibition at Km; 5% of 690 active; Potency, µM (doses to about 57.5 µM), for the others: top-dose activity change, negative = inhibition, actives largely listed as inhibitors; secreted NLuc enzyme, coelenterazine luminescence, Km conditions; AID 1508639; shares compounds with PMP22 txn; also: potency is read from the fitted curve at half-maximal effect; % is scaled to controls: 0 for no effect and ±100 for the full control effect
FLuc counter – inhibits firefly luciferase, PMP22 counter-screen; 690 tested, under 10 active; shares compounds with PMP22 txn; Potency, µM (top dose mostly 57.5 µM), for the others: at the highest dose activity, negative = inhibition, actives largely listed as inhibitors; purified P. pyralis FLuc, luminescence, 10 min; also: % of control where 0% means no effect
Target sequence (P08659 whole entry, looked up): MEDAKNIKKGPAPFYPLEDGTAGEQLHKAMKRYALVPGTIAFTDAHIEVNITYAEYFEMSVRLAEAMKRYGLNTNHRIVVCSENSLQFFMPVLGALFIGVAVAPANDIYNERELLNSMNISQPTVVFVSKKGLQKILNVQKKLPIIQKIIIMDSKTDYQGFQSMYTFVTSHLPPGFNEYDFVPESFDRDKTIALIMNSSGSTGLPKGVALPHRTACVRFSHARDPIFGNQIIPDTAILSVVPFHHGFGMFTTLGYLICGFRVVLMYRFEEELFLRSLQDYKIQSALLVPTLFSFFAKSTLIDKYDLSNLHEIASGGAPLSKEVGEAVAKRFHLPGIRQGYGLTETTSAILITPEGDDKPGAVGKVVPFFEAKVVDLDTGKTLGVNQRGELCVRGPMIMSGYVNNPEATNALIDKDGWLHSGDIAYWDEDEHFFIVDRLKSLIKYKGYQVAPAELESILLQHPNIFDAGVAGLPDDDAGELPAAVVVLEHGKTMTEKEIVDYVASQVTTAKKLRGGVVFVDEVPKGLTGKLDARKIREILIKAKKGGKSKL
S16 F2sN tox cnf – S16 Schwann cell cytotoxicity, confirmatory. shares compounds with PMP22 txn. S16 Schwann cells viability, CellTiter-Glo ATP luminescence, 24 h. Potency, µM (series often up to 57.5 µM), inactives show top-dose activity change, negative = viability loss, usual class: cytotoxic. 7% of 690 active; also: potency is read from the fitted curve at half-maximal effect; % is scaled to controls: 0 for no effect and ±100 for the full control effect
PMP22 txn conf – confirmation of modulators of PMP22 gene transcription in S16 cells | shares compounds with PMP22 txn | S16 Schwann cells Pmp22-F2sN, dual luciferase, 24 h | Potency, µM (titrated, usually from 57.5 µM), for inactives: at the top dose activity change, negative = inhibition, most hits filed as inhibitors | 22% of 690 active | AID 1508646; active = clear falling dose curves in both reporters; inconclusive = both reporters move, but less clearly or upward; inactive = either reporter flat; the % is the FLuc reporter signal; also: potency is read from the fitted curve at half-maximal effect
PMP22 prot conf – confirmation of modulators of rat PMP22 protein expression. 95 tested, under 10 active. Potency, µM (top dose mostly 27.9 µM), without a hit: at the top dose activity change, negative = inhibition, hits mostly inhibitors. shares compounds with PMP22 txn. S16 Schwann cells Pmp22-HiBiT, luminescence, 48 h
* marks the source's active call; other numbers are inactive results; i = inactive; ? = inconclusive; · = no result given. The list is not random: actives were taken first. Their share in the collection is about 3.1%. Unless noted, calls follow the shape of the dose curve; as a rule, active = well fitted curve in the direction sought with a large enough effect; inconclusive = small, poorly fitted or top-dose-only effect, or another doubt; inactive = no such curve, though single readings can be large; an effect the other way counts as inactive or inconclusive.

SMILES	mTORC1 inh	p53null 39C tox	p53null 32C kill	PMP22 txn	OvCa metastasis	S16 F2sN tox	NLuc sat counter	NLuc Km counter	FLuc counter	S16 F2sN tox cnf	PMP22 txn conf	PMP22 prot conf
COc1ccccc1NC(=O)Cn1c(=O)n(-c2cccc(Cl)c2)c(=O)c2sc3ccccc3c21	1.2%	?	-3.9%	10µM*	i	1.5%	-3.8%	5.1%	0.8%	?	6.48µM*	6.45µM*
COc1ccc(NC(=O)Cn2c(=O)c3cccn3c3ccccc32)cc1Cl	-1.4%	90.2%	15.8%	?	-6.4%	11.7%	·	·	·	·	·	·
CCc1ccc(OCC(=O)Nc2cc3oc4ccccc4c3cc2OC)cc1	1.2%	-22.5%	?	6.45µM*	i	4.4%	5.5%	2.0%	3.1%	-13.0%	18.3µM*	10.8%
Cc1c(Cl)cccc1NC(=O)c1oc2ccc(S(=O)(=O)N3CCC4(CC3)OCCO4)cc2c1C	13.1µM*	-0.4%	-0.5%	13.9µM*	-0.2%	?	-15.4%	-3.1%	-4.5%	-23.8%	?	15.2%
CC(=CCCC1=CCC(C2=CC(=O)OC2O)OC1O)CCC1=C(C)CCCC1(C)C (stereo not drawn)	·	·	·	·	-3.3%	·	·	·	·	·	·	·
